Some test systems named below: SR leukemia; RPMI-8226 leukemia; OVCAR-8 ovarian; OVCAR-5 ovarian; OVCAR-4 ovarian; SK-OV-3 ovarian; OVCAR-3 ovarian; HS 578T breast; NCI/ADR-RES ovarian; T-47D breast; BT-549 breast; MDA-MB-435 melanoma; SW-620 colon; MCF7 breast; HCT-116 colon; HCC-2998 colon; KM12 colon.
Holding throughout (assay): NCI-60 one-dose screen, 48 h (100 = growth as untreated, 0 = no growth, -100 = all killed)
Holding throughout (details): 10 µM

SMILES strings stand for the structures. This is part of a sample that, as a whole, favours compounds with a hit. Of some 83,000 tested, about 20% had one in any assay.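 Negative percent growth values reflect cell death: -40 means 40% of the cells present at the start died, and -100 means all died.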 A number with no mark means an inactive call. The source made the active and inactive calls. How the source made its calls: active means growth percent below 10; inactive means the rest.

Consider `COc1ccccc1NC1=C(N2CCCCC2)C(=O)c2ccccc2C1=O`, for which the growth was 76.3% in the assay with SR leukemia; 40.2% in the assay with RPMI-8226 leukemia; 84.7% in the assay on OVCAR-8 ovarian; 96.2% with OVCAR-5 ovarian; 69.7% in the assay on OVCAR-4 ovarian; 102% in the assay on SK-OV-3 ovarian. Also, the growth was 87% with OVCAR-3 ovarian; 93.3% in the assay with HS 578T breast; 87.3% in the assay with NCI/ADR-RES ovarian; 77.4% with T-47D breast; 94.2% in the assay with BT-549 breast; 93.2% in the assay with MDA-MB-435 melanoma. Further, the growth with SW-620 colon was 93.4%; with MCF7 breast, 74.8%; in the assay on HCT-116 colon, 78.1%; in the assay with HCC-2998 colon it was 91.7%.
With `COc1cc(C(=O)n2nc(N)c3c(C)cc(C)nc32)cc(OC)c1OC`, the growth with SR leukemia is 13%; in the assay on RPMI-8226 leukemia, 59.6%; in the assay with OVCAR-8 ovarian it was 84.4%; in the assay on OVCAR-5 ovarian, 118%; in the assay on OVCAR-4 ovarian, 92.8%; with SK-OV-3 ovarian it was 92.3%. Also, the growth was 69.3% with OVCAR-3 ovarian; 83.2% with HS 578T breast; 60.8% in the assay on NCI/ADR-RES ovarian; 98.5% in the assay on T-47D breast; 79.7% in the assay with BT-549 breast; -12.7% (active) in the assay on MDA-MB-435 melanoma. In addition, the growth was 31.5% in the assay with SW-620 colon, 45.3% in the assay with MCF7 breast, 70.2% in the assay on HCT-116 colon and 95.6% with HCC-2998 colon.
As to `C=C1C(=O)O[C@H]2[C@H]1CC/C(COC(=O)OCCCCCOC(=O)OC/C1=C/CC[C@@]3(C)O[C@H]3[C@H]3OC(=O)C(=C)[C@@H]3CC1)=C\CC[C@@]1(C)O[C@@H]21`, the growth was -20.1% (active) in the assay with SR leukemia; -3.28% (active) in the assay on RPMI-8226 leukemia; -4.61% (active) with OVCAR-8 ovarian; -36.2% (active) in the assay on OVCAR-5 ovarian; -43% (active) in the assay on OVCAR-4 ovarian; 54.6% in the assay on SK-OV-3 ovarian. Moreover, the growth with OVCAR-3 ovarian was -97.5% (active); in the assay with HS 578T breast, 33.8%; in the assay on NCI/ADR-RES ovarian, 42.5%; in the assay with T-47D breast, -45% (active); in the assay on BT-549 breast, -72.7% (active); with MDA-MB-435 melanoma it was -13% (active). In addition, the growth was -54.3% (active) in the assay on SW-620 colon; -75.8% (active) in the assay with MCF7 breast; -95.9% (active) with HCT-116 colon; -60.8% (active) with HCC-2998 colon; 5.59% (active) in the assay on KM12 colon.
On to `COc1cc(C(c2c[nH]c3ccccc23)N2CCCC2)ccc1OCc1ccccc1` (centres undefined), for which the growth in the assay on SR leukemia was 34.9%; in the assay on RPMI-8226 leukemia, 32.3%; in the assay with OVCAR-8 ovarian, 80.4%; with OVCAR-5 ovarian, 97.1%; in the assay on OVCAR-4 ovarian, 91.8%; in the assay with SK-OV-3 ovarian, 89.5%. Further, the growth was 75.5% with OVCAR-3 ovarian; 57.2% in the assay with HS 578T breast; 76.5% with NCI/ADR-RES ovarian; 81.5% in the assay on T-47D breast; -2.45% (active) in the assay on BT-549 breast; 96.8% in the assay with MDA-MB-435 melanoma. For the same molecule, the growth is 98.9% in the assay with SW-620 colon; 83.4% with MCF7 breast; 69% in the assay with HCT-116 colon; 96.2% with HCC-2998 colon; 92.2% in the assay on KM12 colon.
In the case of `COC(=O)c1cnc2c(c1)Oc1ccc(Cl)cc1-c1cc(C)nn1-2`, the growth is 89.3% with SR leukemia; 95.6% in the assay on RPMI-8226 leukemia; 96% in the assay with OVCAR-8 ovarian; 89% in the assay on OVCAR-5 ovarian; -13.1% (active) in the assay on OVCAR-4 ovarian; 76.6% with SK-OV-3 ovarian. Further, the growth is 44.5% in the assay with OVCAR-3 ovarian; 56% in the assay on HS 578T breast; 70.3% in the assay on NCI/ADR-RES ovarian; 59.9% in the assay with T-47D breast; 83.4% in the assay on BT-549 breast; 91.3% in the assay with MDA-MB-435 melanoma. In addition, the growth is 66% with SW-620 colon; 83.4% in the assay with MCF7 breast; 42.6% with HCT-116 colon; 92.1% in the assay on HCC-2998 colon; 85.8% in the assay on KM12 colon.
For `O=C(Nc1ccc(OS(=O)(=O)Cc2ccccc2)cc1)C12CC3CC(CC(C3)C1)C2`, the growth is 30.3% in the assay with SR leukemia; 35% with RPMI-8226 leukemia; 91.4% in the assay on OVCAR-8 ovarian; 104% with OVCAR-5 ovarian; 78.7% in the assay with OVCAR-4 ovarian; 87.3% in the assay on SK-OV-3 ovarian. Further, the growth in the assay on OVCAR-3 ovarian is 80.2%; in the assay with HS 578T breast, 98.7%; in the assay with NCI/ADR-RES ovarian, 84.4%; in the assay on T-47D breast it was 51.3%; with BT-549 breast, 71.2%; in the assay on MDA-MB-435 melanoma, 97.9%. Further, the growth is 25.3% in the assay with SW-620 colon; 80.7% with MCF7 breast; 63.9% with HCT-116 colon; 49.1% in the assay on HCC-2998 colon; 42.4% with KM12 colon.
Take `O=C(Nc1ccc(OCc2nnc(-c3ccccc3)o2)c(F)c1)Nc1ccc(Cl)c(Cl)c1`: the growth in the assay on SR leukemia was 6.91% (active); in the assay on RPMI-8226 leukemia it was 25.5%; in the assay with OVCAR-8 ovarian, 61.6%; in the assay with OVCAR-5 ovarian it was 93.4%; in the assay with OVCAR-4 ovarian it was 50.6%; in the assay on SK-OV-3 ovarian it was 89.6%. In addition, the growth was 53.6% in the assay on OVCAR-3 ovarian; 63.2% in the assay on HS 578T breast; 58.6% in the assay with NCI/ADR-RES ovarian; 33.7% in the assay on T-47D breast; 79% with BT-549 breast; 68.8% in the assay on MDA-MB-435 melanoma. The growth is 66.3% in the assay with SW-620 colon; 57.7% in the assay on MCF7 breast; 49.2% in the assay on HCT-116 colon; 58.5% in the assay with HCC-2998 colon; 34.1% with KM12 colon.
As to `COc1cc(-c2nc3ccc(C)cc3[nH]2)ccc1OCc1nnc(-c2ccc(CC(C)C)cc2)o1`, the growth with SR leukemia was -2.79% (active); in the assay on RPMI-8226 leukemia, 68.9%; with OVCAR-8 ovarian, 97.8%; in the assay with OVCAR-5 ovarian, 102%; in the assay on OVCAR-4 ovarian, 91.2%; in the assay on SK-OV-3 ovarian, 94.4%. The growth with OVCAR-3 ovarian was 101%; in the assay with HS 578T breast, 84%; in the assay with NCI/ADR-RES ovarian it was 96%; with T-47D breast, 77.2%; in the assay with BT-549 breast, 101%; in the assay with MDA-MB-435 melanoma, 99.6%. The growth in the assay with SW-620 colon is 106%; in the assay with MCF7 breast it was 79.8%; in the assay on HCT-116 colon, 97.1%; in the assay with HCC-2998 colon, 115%; in the assay on KM12 colon, 97.5%.

Source of the values: PubChem BioAssay (NCI).
